# From ChEMBL document CHEMBL3988442, “University of Dundee, Small-Polar-MMV Screening Library” (2021)
# The whole screen tested about 69,000 compounds, of which about 950 (1.4%) showed an effect of 50% or more. Only a selection was taken, and strong results are over-represented in it overall.
# Test system: Mycobacterium tuberculosis
# Assay: Cornell M. t heat shock assay; also: in the data most compounds retested in dose-response had high values
# Assay type: functional, organism-based
# Set-up: dose or concentration left out as unconfirmed
row,Structure (SMILES),Percent Effect
1,CN1C(=O)C(c2ccccc2)CC12CCN(CCO)CC2.O=C(O)C(F)(F)F (stereo not given),-21.97%
2,O=C1N(Cc2ccc(F)c(F)c2)CCCC12CCN(C1CCCC1)C2 (stereo not given),48.94%
3,COc1ncccc1CNC1CCc2c(ccc(=O)n2C)C1.O=C(O)C(F)(F)F.O=C(O)C(F)(F)F (stereo not given),17.68%
4,CN(C)[C@@H]1CCN(C(=O)Cc2ccc(F)cc2)[C@H]1Cc1cnn(C)c1.O=C(O)C(F)(F)F,10.95%
5,CSc1nccc(-c2cccc(-c3ccn(CC4COCCO4)n3)c2)n1 (stereo not given),87.01%
6,COCCN1CCCC1c1nccnc1Nc1nccs1 (stereo not given),-9.826%
7,Cc1noc(NCc2cc(F)ccc2F)n1,-3.185%
8,CN(C)S(=O)(=O)NCc1cccnc1Oc1ccc(F)cc1F,-13.26%
9,Cc1nccn1CCCn1cncc1-c1ccc2c(c1)CCCN2C.Cl,-22.83%
10,CCOc1cccc2c1OCC(=O)N(c1ccc3c(c1)OCCO3)C2,11.44%
11,COCCN1C[C@H]2CC[C@@H]1CN(Cc1cc(=O)c3cc(C)ccc3[nH]1)C2,51.84%
12,CN(C)c1nc(N)nc(CN2CCCC(c3ccccc3)CC2)n1 (stereo not given),-13.13%
13,Cc1ccc(C(=O)O)cc1-c1cccc(C(C)N(C)C)c1 (stereo not given),-8.231%
14,O=C(O)C(F)(F)F.O=C(O)C(F)(F)F.c1cncc(-c2ccc3c(c2)CCC32CCN(Cc3ccco3)CC2)c1,104%
15,Cn1cccc1CNCC1CCCn2cc(C(C)(C)C)nc21 (stereo not given),1.286%
16,Cc1cc(C)n(-c2cncc(NCCNC(=O)C(C)C)n2)n1,-20.98%
17,Cc1nc(N2CCOCC2)nc2c1CCN(Cc1cccnc1)CC2.O=C(O)C(F)(F)F,5.04%
18,Cl.O=C(c1ccnc(C2CCNCC2)c1)N1CCCOCC1,-3.625%
19,Fc1cccc(Nc2nc(N3CCCC3)nc3c2CNCC3)c1,102.4%
20,CCC(C)N1Cc2c(C(=O)N3CCOCC3)nn(C)c2C1.O=C(O)C(F)(F)F (stereo not given),-5.344%
21,Cc1cc(CN(C)CCN(C)c2ccccc2)no1,0.1875%
22,O=C(O)C(F)(F)F.O=C1CC(c2ccccc2)C2(CCN(Cc3nccs3)CC2)N1 (stereo not given),-1.259%
23,COCC1c2nnn(CC3CC3)c2CCN1C(=O)c1cc(C)on1 (stereo not given),9.302%

row,Structure (SMILES),Percent Effect
1,Cc1nc(C)n(CC2CCCN2Cc2cn3ccsc3n2)n1 (stereo not given),52.44%
2,CN(C)C(=O)N1C[C@@H]2CC[C@H](C1)N(C(=O)c1cccc(N(C)C)c1)C2,-44.86%
3,CC(C)Cn1cc(C(=O)NC2CCS(=O)(=O)C2)c2ccccc2c1=O (stereo not given),1.323%
4,CC(C)OCc1ncn2c1CN(Cc1cccs1)CCC2.O=C(O)C(F)(F)F,-1.604%
5,Cc1ccc(-c2nc(CN3CCOC(Cn4cccn4)C3)cs2)o1 (stereo not given),19.35%
6,Cc1ccc(N2N=C(C(N)=O)S(=O)(=O)c3cccnc32)cc1,105.6%
7,Cc1cc(N2CCCC2Cn2nc(C)cc2C)n2ncnc2n1 (stereo not given),11.78%
8,O=C(Cn1cccnc1=O)NC(Cc1ccsc1)c1ccccn1 (stereo not given),17.67%
9,CCCC(O)CN1CCC(=O)N(C)Cc2cc(F)ccc21 (stereo not given),66.32%
10,COc1cccc(CNCCNS(=O)(=O)Cc2ccccc2)c1,-28.9%
11,Cc1cnn(CCNCc2csc(-c3ncccn3)n2)c1,-10.75%
12,CN(Cc1ccncc1)Cc1nccn1Cc1ccccc1,6.234%
13,Cl.Oc1cc(C2CCNCC2)nc(-c2ccsc2)n1,-3.533%
14,CCn1cc(S(=O)(=O)N(C)Cc2c(Br)cnn2CC)c(C)n1,-19.54%
15,COc1cccc(CN2C[C@@H]3COC[C@]3(CN3CCOCC3)C2)c1.O=C(O)C(F)(F)F.O=C(O)C(F)(F)F,-20.77%
16,Cn1ccnc1CN1C[C@@H]2[C@@H](C1)OCC(=O)N2CC1CCCC1.O=C(O)C(F)(F)F,-35.26%
17,Cc1cc(NCCc2cnccn2)nc(-c2ccccc2O)n1,15.98%
18,CNC(=O)CN1CCOCC2(CCCN(Cc3ccc(F)cc3)C2)C1.O=C(O)C(F)(F)F.O=C(O)C(F)(F)F (stereo not given),-6.144%
19,O=C(O)C(F)(F)F.O=C(O)C(F)(F)F.c1ccc(CO[C@@H]2CN(Cc3nccs3)[C@@H]3COC[C@@H]32)nc1,32.68%
20,O=C(CCN1CCC(C(=O)c2cc(F)ccc2F)CC1)NC1CC1,-9.281%
21,COCc1ccc(C(=O)N2CCC(c3cc4nccnc4[nH]3)CC2)cc1,64.38%
22,Cc1cnn(CC2CCCN2CC(=O)Nc2nncs2)c1 (stereo not given),-6.011%
23,O=C(O)C(F)(F)F.O=C(c1ncccn1)N1CCC[C@]2(C[C@@H](Oc3ncccc3F)CO2)C1,-26.7%

row,Structure (SMILES),Percent Effect
1,c1ccc(O[C@H]2COCCN(Cc3cccc4c3OCO4)C2)cc1,-21.01%
2,CCc1cc(N2CCC(NC(=O)CCC3CCCO3)CC2)ncn1 (stereo not given),-18.51%
3,Cc1ccc(N2C[C@@H]3OCCN(CC4CC4)[C@@H]3C2)nn1.O=C(O)C(F)(F)F,21.44%
4,Cc1nc(C)n(CC2CCCN2Cc2nc3ccccc3c(=O)[nH]2)n1 (stereo not given),-31.26%
5,Cc1nnc([C@@]23CCO[C@@H]2CCN(S(=O)(=O)c2ccccc2)C3)o1,53.88%
6,Cc1ccc(CN(Cc2ncc[nH]2)C2CC(C)(C)NC(C)(C)C2)o1.O=C(O)CC(O)(CC(=O)O)C(=O)O,28.54%
7,Cc1cnn(CC2CCCCN2CC(=O)Nc2c(C)n[nH]c2C)c1 (stereo not given),-5.895%
8,Cc1nc(C2CN(Cc3scnc3C)CCO2)cc(N(C)C)n1 (stereo not given),-20.95%
9,Cl.Cn1ccnc1N1CCN(C(=O)Cc2ccc(Cl)cc2)CC1,-26.02%
10,Cc1cnn(C2CN(Cc3noc(C4CC4)n3)C2)c1,9.159%
11,O=C(O)C(F)(F)F.O=C(O)C(F)(F)F.O=C(O)C(F)(F)F.c1ccc(CN2CC[C@@H]3O[C@@H](COCCN4CCCC4)CC[C@@H]32)nc1,-2.857%
12,Cc1nn(C)c(C)c1C1CCCN1Cc1nc(N)c2ccccc2n1 (stereo not given),-13.27%
13,Cc1csc(NC(=O)CN(C)CCOc2cccc(F)c2)n1,95.41%
14,CN(C)[C@@H]1CN(Cc2ccc(O)cc2)C[C@H]1c1cn(C)c2ccccc12.Cl,10.72%
15,CN(C)CCN1CCCC12CCCN(C(=O)c1cccnc1)C2.O=C(O)C(F)(F)F.O=C(O)C(F)(F)F (stereo not given),-7.014%
16,CC1=N[C@@]2(CC[C@@H]3CN(Cc4cccc(Cl)c4)C[C@@H]32)C(=O)N1CC1CC1.O=C(O)C(F)(F)F,3.209%
17,COc1c[nH]c(C(=O)Nc2nc(C)cs2)cc1=O,69.04%
18,CCOC1COC2(CCN(c3cccc(C)n3)CC2)C1.O=C(O)C(F)(F)F (stereo not given),-0.3848%
19,CN(CCc1ccncc1)Cc1nccn1Cc1ccccc1,9.887%
20,O=C(O)C(F)(F)F.O=C(O)C(F)(F)F.c1cnn(CCCO[C@@H]2CN(C3CCOCC3)[C@@H]3CCCO[C@@H]32)c1,-22.39%
21,CC(NC(=O)NCCCN1CCCCCC1)c1nncn1C (stereo not given),12.17%
22,CC(C(N)=O)N(C)CCCc1cc(-c2ccc(F)cc2)n(C)n1 (stereo not given),22.06%
23,O=C(c1cnc(-c2noc3cc(N4CCCC4)ccc23)s1)N1CCCC1,-6.808%

row,Structure (SMILES),Percent Effect
1,Cn1ncc2c1NC(=O)CC2c1ccc(Cl)cc1Cl (stereo not given),51.94%
2,CC(c1cccc(Cl)c1)N(C)CCS(=O)(=O)CCC(N)=O (stereo not given),31.14%
3,Cc1cccc2nc(CN3CCCC3Cn3cncn3)cn12 (stereo not given),-15.33%
4,O=S(=O)(NCCNc1ccc(-n2cccn2)nn1)c1ccccc1,101.1%
5,N#CC1=C(N)Nn2c(nnc2-c2ccccc2Br)S1,-17.22%
6,O=C(NC1CC1)[C@@H]1CCO[C@@H]2CCN(Cc3ccsc3)C[C@H]21.O=C(O)C(F)(F)F,-0.7242%
7,COCCN(C)c1ccc(NCc2ccsc2)nc1,90.49%
8,Cc1ccc(C(=O)N2CCc3ccc(=O)n(CCN(C)C)c3CC2)o1.O=C(O)C(F)(F)F,-16.57%
9,Cc1nnc(N2CC[C@H]3C[C@H](C(=O)N(C)C)O[C@@H]3C2)s1.O=C(O)C(F)(F)F,7.027%
10,COC[C@H]1CCCN1c1nccc(-c2cnn(-c3ccccc3C)c2)n1,57.5%
11,CC(=O)N1CCc2c(nc(N(C)C)nc2NCCc2cccs2)C1,53.71%
12,Cc1noc(C)c1C(=O)N1C[C@@H]2COC[C@]2(COc2ccccn2)C1.O=C(O)C(F)(F)F,-29.95%
13,CSc1ccc(CNC2CCN(CCc3ccncc3)CC2)cc1,5.943%
14,Cc1noc(NC(=O)CCNC(=O)c2ccc(Br)cc2)n1,-35.97%
15,c1ccc2c(c1)CCN(c1ncnc3sc4c(c13)CCNC4)C2,12.7%
16,O=C(NCc1cnn2cccnc12)c1cccc(CC2CCNCC2)c1,70.42%
17,CN(C)CCOCC1CN(Cc2ccccn2)Cc2nnn(C)c21.O=C(O)C(F)(F)F.O=C(O)C(F)(F)F.O=C(O)C(F)(F)F (stereo not given),-27.07%
18,Cc1cccc(C(=O)N2CCC[C@]3(C[C@@H](OCC4CC4)CO3)C2)n1.O=C(O)C(F)(F)F,5.615%
19,CCCc1cncnc1N1CCC(NCc2ccc(O)cc2)CC1,-4.464%
20,COc1ccc(CNC(Cc2ccsc2)c2ccc(C)cn2)cc1OC.Cl (stereo not given),97.07%
21,CCN(CC)c1ccc(NS(=O)(=O)c2cncc(F)c2)cn1,-17.45%
